From PubChem BioAssay AID1671202 (University of Kansas High Throughput Screening Laboratory, 2021)
Values joined by “and” are separate entries in the source; they are usually repeats but may differ in a detail not shown here. Equal values may be shown once. In all, about 190,000 compounds went through this assay and about 6,900 (3.6%) were called active. The sample holds actives, similar compounds and a random draw of the others, so the mix is not that of the screen. A number with no mark means an inactive call. No stated cut-off is given here; in the data, active means inhibition above about 50%; inactive means the rest.

Biological target: Huntingtin (Homo sapiens) (UniProt P42858)
Test: mutant huntingtin-calmodulin interaction inhibitors – biochemical, AlphaScreen, primary screen (AID 1671202);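 further: 0% = both proteins with DMSO and 100% = one protein alone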
Settings: AlphaScreen His-mHTT/GST-CaM binding, luminescence; at 15 µM, stronger effect = higher value

Huntingtin (Homo sapiens), sequence (P42858 whole entry, looked up, stated change not applied): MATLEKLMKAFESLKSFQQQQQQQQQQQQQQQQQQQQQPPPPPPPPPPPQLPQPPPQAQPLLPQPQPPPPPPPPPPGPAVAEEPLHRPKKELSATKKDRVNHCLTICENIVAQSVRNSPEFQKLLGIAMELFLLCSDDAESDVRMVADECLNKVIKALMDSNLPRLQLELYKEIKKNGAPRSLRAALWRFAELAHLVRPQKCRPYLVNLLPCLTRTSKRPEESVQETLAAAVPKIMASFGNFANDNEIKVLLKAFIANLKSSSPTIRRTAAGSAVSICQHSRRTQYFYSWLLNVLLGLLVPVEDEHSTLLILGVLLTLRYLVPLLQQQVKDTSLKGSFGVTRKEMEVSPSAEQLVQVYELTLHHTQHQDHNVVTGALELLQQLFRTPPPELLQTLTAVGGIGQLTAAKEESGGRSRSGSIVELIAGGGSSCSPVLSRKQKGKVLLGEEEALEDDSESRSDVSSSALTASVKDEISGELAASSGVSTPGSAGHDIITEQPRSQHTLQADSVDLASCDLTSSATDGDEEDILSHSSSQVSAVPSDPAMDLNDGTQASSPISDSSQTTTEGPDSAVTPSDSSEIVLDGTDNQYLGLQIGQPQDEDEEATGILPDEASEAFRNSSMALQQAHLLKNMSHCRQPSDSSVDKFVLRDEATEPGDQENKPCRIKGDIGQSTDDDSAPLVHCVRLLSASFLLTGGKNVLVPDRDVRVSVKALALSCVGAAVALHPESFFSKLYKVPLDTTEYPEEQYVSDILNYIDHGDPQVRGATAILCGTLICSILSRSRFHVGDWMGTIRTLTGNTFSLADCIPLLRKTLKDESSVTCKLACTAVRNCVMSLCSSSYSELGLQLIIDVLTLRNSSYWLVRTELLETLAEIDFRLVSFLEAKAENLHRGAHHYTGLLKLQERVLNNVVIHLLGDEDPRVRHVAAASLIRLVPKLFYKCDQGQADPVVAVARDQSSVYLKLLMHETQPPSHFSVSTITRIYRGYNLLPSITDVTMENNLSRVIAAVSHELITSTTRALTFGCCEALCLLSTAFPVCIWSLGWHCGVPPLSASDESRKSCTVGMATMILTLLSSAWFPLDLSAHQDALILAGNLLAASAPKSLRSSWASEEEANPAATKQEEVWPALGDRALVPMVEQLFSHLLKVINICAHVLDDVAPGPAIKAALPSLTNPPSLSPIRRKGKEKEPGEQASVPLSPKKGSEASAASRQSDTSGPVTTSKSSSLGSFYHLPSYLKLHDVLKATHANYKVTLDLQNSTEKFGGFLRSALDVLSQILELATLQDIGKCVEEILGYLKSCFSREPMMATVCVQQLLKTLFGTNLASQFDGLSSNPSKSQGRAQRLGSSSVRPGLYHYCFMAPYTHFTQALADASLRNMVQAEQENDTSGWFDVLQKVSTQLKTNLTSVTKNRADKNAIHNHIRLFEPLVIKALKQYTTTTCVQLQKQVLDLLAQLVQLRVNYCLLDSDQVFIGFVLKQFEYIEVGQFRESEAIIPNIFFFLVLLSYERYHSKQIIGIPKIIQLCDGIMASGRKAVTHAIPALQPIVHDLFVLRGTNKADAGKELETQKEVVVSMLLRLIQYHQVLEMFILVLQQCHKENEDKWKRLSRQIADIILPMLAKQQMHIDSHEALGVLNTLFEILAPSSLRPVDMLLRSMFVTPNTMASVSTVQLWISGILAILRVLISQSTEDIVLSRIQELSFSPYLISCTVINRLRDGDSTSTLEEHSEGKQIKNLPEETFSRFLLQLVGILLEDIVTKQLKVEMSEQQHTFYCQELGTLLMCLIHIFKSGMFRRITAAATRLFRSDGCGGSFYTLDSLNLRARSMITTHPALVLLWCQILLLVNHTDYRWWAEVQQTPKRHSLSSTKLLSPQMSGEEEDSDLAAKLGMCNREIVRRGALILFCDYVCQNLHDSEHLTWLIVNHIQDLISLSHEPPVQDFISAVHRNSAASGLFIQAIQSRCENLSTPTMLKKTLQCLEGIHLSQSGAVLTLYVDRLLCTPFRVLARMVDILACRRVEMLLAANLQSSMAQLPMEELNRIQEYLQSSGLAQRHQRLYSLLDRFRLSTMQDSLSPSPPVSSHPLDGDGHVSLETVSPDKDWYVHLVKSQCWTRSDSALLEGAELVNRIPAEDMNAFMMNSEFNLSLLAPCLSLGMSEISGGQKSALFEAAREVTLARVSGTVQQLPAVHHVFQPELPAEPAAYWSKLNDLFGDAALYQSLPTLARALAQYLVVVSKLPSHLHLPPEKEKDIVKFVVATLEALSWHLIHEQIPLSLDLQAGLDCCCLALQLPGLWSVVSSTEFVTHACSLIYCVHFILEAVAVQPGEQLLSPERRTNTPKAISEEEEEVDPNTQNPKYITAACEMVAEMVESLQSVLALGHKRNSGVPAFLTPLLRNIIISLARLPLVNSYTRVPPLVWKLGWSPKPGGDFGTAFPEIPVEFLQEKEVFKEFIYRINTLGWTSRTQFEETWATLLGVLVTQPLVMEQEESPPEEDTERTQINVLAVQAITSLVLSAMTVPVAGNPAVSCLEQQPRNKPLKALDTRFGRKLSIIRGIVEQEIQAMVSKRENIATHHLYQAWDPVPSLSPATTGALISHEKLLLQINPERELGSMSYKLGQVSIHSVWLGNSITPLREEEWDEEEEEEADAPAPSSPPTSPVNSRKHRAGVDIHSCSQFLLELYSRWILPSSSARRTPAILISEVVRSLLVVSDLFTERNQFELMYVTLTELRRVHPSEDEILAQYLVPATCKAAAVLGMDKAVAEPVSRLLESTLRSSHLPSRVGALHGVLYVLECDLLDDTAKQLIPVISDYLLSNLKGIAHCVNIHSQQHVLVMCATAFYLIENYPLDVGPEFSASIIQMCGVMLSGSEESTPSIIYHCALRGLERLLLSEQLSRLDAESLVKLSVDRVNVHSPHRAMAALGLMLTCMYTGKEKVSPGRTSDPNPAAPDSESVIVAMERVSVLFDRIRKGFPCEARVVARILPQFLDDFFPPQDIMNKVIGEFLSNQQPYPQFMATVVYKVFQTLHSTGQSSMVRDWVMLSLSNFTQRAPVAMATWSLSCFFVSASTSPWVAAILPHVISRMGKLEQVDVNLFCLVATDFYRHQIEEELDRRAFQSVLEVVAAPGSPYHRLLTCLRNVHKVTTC

| Structure (SMILES) | inhibition |
| --- | --- |
| CC(C)c1ccc(N2CC(C(=O)N(C)Cc3ccccc3)CC2=O)cc1 (stereo not given) | 56.5% (active) |
| Cc1ccccc1CNC(=O)C1(C)CCCN(C(=O)c2cccc(Cl)c2)C1 (stereo not given) | 19.4% |
| CCN(c1ccc(F)cc1)S(=O)(=O)c1ccc2[nH]cc(C(=O)NCCN(C)C)c(=O)c2c1 | 3% |
| Cc1ccccc1N1CCN(C/C=C/c2ccccc2[N+](=O)[O-])CC1 | 35.9% |
| O=C(c1cccc(-n2cnnn2)c1)N1CCN(c2ccc(-c3cccs3)nn2)CC1 | 2.8% |
| CCOc1ccc(C2C3=C(CC(C)(C)CC3=O)Nc3ncnn32)cc1 (stereo not given) | -2.23% |
| COCCCNC(=O)c1cnn2c(C(F)(F)F)cc(-c3cccs3)nc12 | 10% |
| COc1ccc(C2C=C(c3ccc(C)cc3)Nc3nnnn32)cc1 (stereo not given) | -16% |
| CC(=O)N1c2c(cc(Br)cc2S(=O)(=O)Nc2cccc([N+](=O)[O-])c2)CC1C (stereo not given) | 6% |
| O=C(NCCSc1c[nH]c2ccccc12)c1ccc(Cl)c([N+](=O)[O-])c1 | 37% |
| COc1ccc(N2C(=O)C3CCCN3C2c2ccc(Cl)c(Cl)c2)cc1 (stereo not given) | 68% (active) |
| Cc1nc(C2CCN(C(=O)c3cccc(F)c3)CC2)sc1C(=O)NCc1cccnc1 | 9.99% |
| CN(C)c1ccc(Br)c([N+](=O)[O-])c1 | 14.9% |
| COc1cccc(C2CC(=O)C3=C(C2)Nc2ccccc2NC3c2cccc(F)c2)c1 (stereo not given) | 25% |
| O=[N+]([O-])c1ccc(N2CCN(CC3CC4C=CC3C4)CC2)cc1 (stereo not given) | 19.4% |
| CCNc1cc(Nc2ccccc2)c2c3c(onc13)-c1ccccc1C2=O | 100% (active) |
| COc1ccccc1C1=NN(C(=O)CN2CCC(C)CC2)C(c2ccc(C)cc2)C1 (stereo not given) | 12.9% |
| CC1C(=O)N(Cc2cn(Cc3ccco3)nn2)CCS(=O)(=O)N1Cc1ccc(-c2cccc(CO)c2)cc1 (stereo not given) | 30% |
| Cc1cc(O)c2c(=O)c(-c3csc(C)n3)c(C(F)(F)F)oc2c1 | 1% |
| Cc1cccc(-c2csc3c(=O)n(Cc4ccc(F)cc4)cnc23)c1 | -29.4% |
| COc1ccc(C(=O)N2CCC(c3nc(CNC(=O)C4CCC4)cs3)CC2)cc1 | 5.04% |
| CCOC(=O)C1CCc2sc(NC(=O)C3COCC(=O)N3Cc3ccccc3)nc21 (stereo not given) | 64.1% (active) |

| Structure (SMILES) | inhibition |
| --- | --- |
| NNc1nc2sc3c(c2c(=O)n1Cc1ccccc1)CCCC3 | 79.8% (active) |
| Cc1nnc2ccc(S(=O)(=O)N(Cc3ccc(F)cc3)c3ccccc3)cn12 | 54.8% (active) |
| CCC(=O)N1CCc2ccccc2C1C(=O)NCc1ccc(OC)cc1 (stereo not given) | 3.87% |
| CC1CC(C)CN(S(=O)(=O)c2ccc(C(=O)Nc3nc(-c4ccccn4)cs3)cc2)C1 (stereo not given) | 17% |
| COC(=O)Nc1nc(CC(=O)NCc2ccco2)cs1 | -3.8% |
| COc1cc(OC)c(NC(=O)N2CC3CCCN3c3ccccc32)cc1Cl (stereo not given) | 38.8% |
| N#Cc1c(-c2ccco2)cc(C2CC2)nc1SCc1ccccc1 | -5% |
| COc1nccnc1NS(=O)(=O)c1ccc(NC(=O)c2ccc(C(C)(C)C)cc2)cc1 | 13.2% |
| N#Cc1cccc(S(=O)(=O)NCCC2CCN(C(=O)c3ccccc3)CC2)c1 | 34.6% |
| N#CC1=C(N)Oc2ccc3ncccc3c2C1c1ccccc1F (stereo not given) | 49% |
| O=C(CNc1ccccc1-c1nc2ccccc2[nH]c1=O)NC1CCCCCCC1 | -7% |
| COc1cc(C(CCN2CCN(c3ccccc3)CC2)c2c(OC)cc(OC)c3ccc(=O)oc23)cc(OC)c1OC (stereo not given) | 89.6% (active) |
| Cc1c(N=C2C=C(C(C)C)C(=O)C(C(C)C)=C2)c(=O)n(-c2ccccc2)n1C | 8% |
| CCn1c(C2CCN(C(=O)Nc3ccc(Br)c(C)c3)C2)nc2cccnc21 (stereo not given) | 25.2% |
| O=S(=O)(NCCc1ccc(F)cc1)c1ccc(F)cc1 | -3.6% |
| O=[N+]([O-])c1ccc(N2CCN(S(=O)(=O)c3ccc(Br)s3)CC2)cc1 | 7% |
| COc1ccccc1N1CCN(C(=O)Cc2csc(Nc3nc(C)cc(C)n3)n2)CC1 | 65% (active) |
| Cc1nc(-c2cccs2)c(CCC(=O)Nc2cccc3cccnc23)s1 | 8.1% |
| Cc1cc(C)cc(N2C(=O)C(N3C(=O)c4ccccc4C3=O)C2c2ccc(F)cc2)c1 (stereo not given) | 3% |
| O=C(O)c1ccccc1C(=O)Nc1cccc2cccnc12 | 4% |
| Cc1ccc(NC(=O)CC2COc3ccc(Cl)cc3NC2=O)cc1Cl (stereo not given) | 92.5% (active) |
| CCN(CC)C(=O)C1CCN(c2nc3ccc(-c4ccc(OC)cc4)nc3s2)CC1 | 66.8% (active) |

| Structure (SMILES) | inhibition |
| --- | --- |
| CCCNc1cc(N2CCCC(CCC(=O)Nc3ccc4c(c3)OCCO4)C2)ncn1 (stereo not given) | 62.5% (active) |
| O=C(NC1CCCCC1)C1CC(c2ccc(F)cc2)=NO1 (stereo not given) | -5.78% |
| Cc1ccc2c(c1)C(c1ccc(F)cc1)N(C(=O)c1c(F)cccc1Cl)CC(=O)N2 (stereo not given) | 22% |
| Cc1cc(-c2[nH]c3c(c2-c2cc(C)sc2C)c(=O)n(C)c(=O)n3C)c(C)s1 | -3% |
| CN(C)C(=O)c1cnn(-c2ccccc2)c1-n1cccc1 | 2.9% |
| CC(=O)N1CCc2[nH]c3ccc(C(=O)NCCc4ccccn4)cc3c2C1 | 58.7% (active) |
| COc1ccccc1CC(=O)N1CCCn2nc(-c3ccc(C)cc3)cc2C1 | 37.9% |
| COc1ccc(OC)c(Nc2ncc3c(n2)CCN(Cc2ccccc2)C3)c1 | 10.5% |
| CCOc1c(Br)cc(/C=C2\NC(=O)N(Cc3ccccc3F)C2=O)cc1OC | -4% |
| CC(C)CC1C(=O)N(Cc2cn(Cc3ccco3)nn2)CCS(=O)(=O)N1Cc1ccc(-c2ccc(Cl)c(Cl)c2)cc1 (stereo not given) | 97.6% (active) |
| COc1cccc2sc(N(C)CC(=O)Nc3nc(C)cs3)nc12 | -3% |
| O=C(CSc1ncnc2c1[nH]c1ccccc12)N1CCc2ccccc2C1 | 0% |
| O=C(NCc1nnc2n1CCCC2)c1ccc2c(c1)OCO2 | -5.87% |
| Clc1ccc(C2=CC(c3ccccc3)n3ncnc3N2)cc1 (stereo not given) | 1% and -2.22% |
| Cc1ccc(N2C(=O)CSC2c2ccccc2[N+](=O)[O-])cc1Cl (stereo not given) | 16% |
| CC(C)Cn1cc(C(=O)NC2CCCCCC2)c2c3ccccc3n(C)c2c1=O | 1% |
| COCc1cc(C)nc2sc(C(=O)N(c3ccccc3)c3ccccc3)c(N)c12 | -19% |
| COc1cccc(C=C2Oc3cc(OCC(=O)NN)ccc3C2=O)c1OC | 4.1% |
| COc1ccc(NC(=O)C2CC(=O)N(c3ccc4oc(C)nc4c3)C2)cc1 (stereo not given) | 2.03% |
| O=S(=O)(Nc1ccc(Cl)cc1F)c1c[nH]c2ncccc12 | 71.8% (active) |
| O=C(CC1CCCCC1)N1CCCC(COc2ccc(C(=O)N3CCCCC3)cc2)C1 (stereo not given) | 13.4% |
| CCOc1ccccc1NC(=O)Nc1ccc2c(c1)CN(C(=O)c1ccco1)CC2 | 28.9% |

| Structure (SMILES) | inhibition |
| --- | --- |
| COc1cc(OC)cc(C(=O)Nc2nc(C)c(C)s2)c1 | 9.5% |
| Cc1c(NC(=O)c2c([N+](=O)[O-])cnn2C)c(=O)n(-c2ccccc2)n1C | -3% |
| Cc1ccccc1-c1noc(C2CCCN2C(=O)Nc2ccccc2Cl)n1 (stereo not given) | -25.4% |
| Cc1ccc(NC(=O)C2CCc3sc(C(=O)N(C)C)cc3C2)cc1Cl (stereo not given) | 5.44% |
| Cc1ccc2nc3sc(C(=O)N4CCN(C(=O)c5ccco5)CC4)cc3c(=O)n2c1 | 12.9% |
| COC(=O)c1ccc(Oc2coc3c4c(ccc3c2=O)OCN(c2ccc(OC)cc2OC)C4)cc1 | 54.7% (active) |
| CCC(=O)Nc1cccc(NC(=O)c2ccc(C(C)C)cc2)c1 | 0.3% |
| CC(C)(C)NC(NC(=O)c1ccc(Br)cc1)C(Cl)(Cl)Cl (stereo not given) | -11% |
| Cc1ccc(C)c(NC(=O)c2cc3n(n2)CCCN(Cc2ccccc2)C3=O)c1 | -4.93% |
| COc1ccc(C(=O)Sc2nc(C)cc(C)n2)cc1 | 98% (active) |
| CCNC(=O)c1cccc(N2CCNC(c3ccccc3)C2)n1 (stereo not given) | 2.6% |
| CCCc1cc(=O)[nH]c(SCC(=O)Nc2cc(C(F)(F)F)ccc2Cl)n1 | -6.6% |
| Cc1cc(C(=O)N2CC(C(=O)N3CCN(c4ccc(Cl)c(Cl)c4)CC3)C2)no1 | 66.7% (active) |
| CCOc1ccccc1C1CC(c2ccccc2)Nc2nc(N)nn21 (stereo not given) | 18.6% |
| CC(=O)C1=C(C)NC(SCC(=O)c2ccccc2)=C(C#N)C1c1ccc(Br)cc1 (stereo not given) | -23.7% |
| O=C(CSc1nccc(N2CCCCC2)n1)Nc1cc(C(F)(F)F)ccc1Cl | -12.5% |
| Cc1cc(OCC(=O)N2N=C(C(F)(F)F)CC2(O)C(C)(C)C)ccc1Cl (stereo not given) | 100% (active) |
| O=C(Cc1cccs1)Nc1nnc(C2CC(=O)N(c3ccc(Cl)cc3)C2)o1 (stereo not given) | 95.7% (active) |
| COc1ccccc1OCCCCOc1ccccc1OC | -8.5% |
